In PubChem BioAssay AID1817 (Sanford-Burnham Center for Chemical Genomics, 2009):
In all, about 290,000 compounds went through this assay and about 50 (0.02%) were called active. For the sample, actives were picked, then their nearest neighbours and some compounds at random. Potency and affinity values are given separately. Values without a mark were called inactive.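 How the source made its calls: active means displacement of at least 50% at 20 µM, with a fluorescence ratio check between 0.3 and a set limit; inactive means the rest.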

The compounds below were run against E3 ubiquitin-protein ligase SIAH1 (Homo sapiens) (UniProt Q8IUQ4) (assay: Siah-1 peptide-binding antagonists, primary screen, biochemical, fluorescence polarization, rhodamine-plectin, uHTS (AID 1817;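 further: plate controls were Siah plus tracer with DMSO for no effect and tracer alone without Siah for full effect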)). Conditions: Siah-1 / rhodamine-plectin peptide fluorescence polarization; at 20 µM; stronger effect = higher value.
Sequence of E3 ubiquitin-protein ligase SIAH1 (Homo sapiens) (Q8IUQ4 whole entry, looked up): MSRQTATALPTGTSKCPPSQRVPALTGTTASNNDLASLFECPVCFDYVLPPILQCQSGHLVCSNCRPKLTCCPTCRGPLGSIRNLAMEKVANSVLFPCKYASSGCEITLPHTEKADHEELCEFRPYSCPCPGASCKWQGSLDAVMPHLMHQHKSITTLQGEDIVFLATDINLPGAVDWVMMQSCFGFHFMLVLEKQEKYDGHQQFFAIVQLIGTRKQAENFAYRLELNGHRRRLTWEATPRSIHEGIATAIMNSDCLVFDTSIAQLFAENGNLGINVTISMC
`COCCNC(=S)N(CCc1c(C)[nH]c2ccc(C)cc12)Cc1ccco1` showed a displacement of 1.4%. `O=C(N/N=C/c1cccnc1)c1ccc2c(c1)OCCO2` gave a displacement of -2.3%. In the case of `CC(C)CC(c1nnnn1C(C)C)N1CCN(c2cccc(Cl)c2)CC1` (centres undefined), the displacement is reported as -5.9%. `CCN(CC)C(=O)c1ccc2c(c1[N+](=O)[O-])C(=O)c1ccccc1C2=O` gave a displacement of 34.3%. In the case of `COc1cc(OC)c(OC)cc1CN1CCCC(C(=O)c2sccc2C)C1` (centres undefined), the displacement is reported as -6.6%. For `Oc1ccccc1/C=N/Nc1cccc2cccnc12`, the displacement was -2.4%. With `CC1CCc2onc(C(=O)NCc3ccco3)c2C1` (centres undefined) the displacement was 3.6%. Work on `CC(C)CNS(=O)(=O)c1ccc(CC(C)C)cc1` yielded a displacement of 1.9%. For `Cc1cc(C)n2nnnc2c1C#N`, the displacement was 1.6%. In the case of `CC(C)(C)c1ccc(C(CC(=O)O)NC(=O)Cc2ccc(Cl)cc2)cc1` (centres undefined), the displacement is reported as -2.3%. Compound `Cc1ccc(O)c(N=Cc2cc(Cc3ccccc3)cc([N+](=O)[O-])c2O)c1` has a displacement of 22.9%. `CCc1nnc(NS(=O)(=O)c2ccc(NC(=S)NC(=O)/C=C/c3ccc([N+](=O)[O-])cc3)cc2)s1` was tested, and the displacement was 12.8%. In the case of `Cc1nc(N)sc1-c1csc(Nc2ccccn2)n1`, the displacement is reported as -1.4%. Compound `CCN1C(=C(C#N)C#N)C=Cc2ccccc21` has a displacement of 8.2%. `CCOC(=O)N1CCN(c2cc(NCCC(=O)O)c3c4c(onc24)-c2ccccc2C3=O)CC1` was tested, and the displacement was 16.7%. In the case of `Cc1cc(NS(=O)(=O)c2ccc(NC(=O)C(C)Oc3cc(C)c(Cl)c(C)c3)cc2)no1` (centres undefined), the displacement is reported as 0.9%. In the case of `COc1cc2ncnc(NCc3ccccc3C)c2cc1OC`, the displacement is reported as 4.9%. Compound `COC(=O)c1ccc2c(=O)n(CCCN3CCCC3=O)c(=S)[nH]c2c1` has a displacement of -3.7%. `CCCn1c(=O)c(C(=O)NCc2ccncc2)c(O)c2ccccc21` was tested, and the displacement was 8.4%. Work on `CCOC(=O)c1[nH]c2ccccc2c1NC(=O)c1ccc(S(=O)(=O)N2CCCCC2)cc1` yielded a displacement of -3.4%. `CCCOc1ccc(C(=O)CCC(=O)OCC(=O)Nc2cc(C)on2)cc1` was tested, and the displacement was -2.7%. In the case of `Cc1c(C)n(C(=O)CSc2nc3ccccc3[nH]2)c2ccccc12`, the displacement is reported as 51% (active). `C=CCNC(=S)Nc1ccc2nc(C)c(C)nc2c1` was tested, and the displacement was 3.4%. For `Oc1c(/C=N/Nc2cccc3cccnc23)ccc2ccccc12`, the displacement was 93.1% (active). With `Cc1ccc(N=Cc2sccc2C)cc1C` the displacement was 1.9%. In the case of `Cc1nc(N)sc1-c1csc(Nc2ncccn2)n1`, the displacement is reported as 57.3% (active). `COc1cccc(C(=O)N2CCN(Cc3ccccc3Br)CC2)c1` gave a displacement of 3.1%. Compound `C=CCc1cccc2cc(C(=O)Nc3ccc(NC(C)=O)cc3)c(=O)oc12` has a displacement of 9.1%. In the case of `CCOC(=O)CNC(=S)N(Cc1cccs1)C1CCCC1`, the displacement is reported as 0.7%. `O=C(NCc1ccco1)/C(=C\c1ccc(F)cc1)NC(=O)c1ccco1` was tested, and the displacement was 5.4%. Compound `C/C(=N\NC(=O)c1nnn(-c2nonc2N)c1CN1CCCCC1)c1ccccc1O` has a displacement of -0.3%. `COc1ccc(CCC(=O)Nc2ccc(S(=O)(=O)N3CCOCC3)cc2)cc1` gave a displacement of 1.9%. `Cc1[nH]c2ccccc2c1C(=O)CSc1nc2ccccc2[nH]1` gave a displacement of -0.5%. `CCOC(=O)N/N=C\c1ccc(OC(=O)c2ccc3c(c2)OCO3)cc1` showed a displacement of 1.3%. Work on `COc1cccc(OCc2cc(C(=O)NC3CCOCC3)no2)c1` yielded a displacement of 1.4%. `CN1CCN(C(=O)c2cn(-c3ccccc3)nc2-c2cccnc2)CC1` showed a displacement of -0.3%. `O=C(N1CCN(c2ccccc2F)CC1)C12CC3CC(CC(C3)C1)C2` was tested, and the displacement was -8.1%. `Cc1cc(CN(C)C(=O)CC2C(=O)NCCN2Cc2ccc(-c3ccccc3)cc2)on1` (centres undefined) was tested, and the displacement was -0.5%. In the case of `C1CC2CN(c3nc4nonc4nc3N3CCSCC3)CCN2C1` (centres undefined), the displacement is reported as 1.1%. In the case of `CCOc1ccc2noc3c2c1C(=O)c1ccccc1-3`, the displacement is reported as 37.3%. Compound `Cn1c(Cc2csc(N)n2)nnc1SCC(=O)NC1CCCCC1` has a displacement of 0.1%. Work on `O=C(Nc1ccc(Br)cc1)c1ccc(N2C(=O)C3CC=C(Cl)CC3C2=O)cc1` (centres undefined) yielded a displacement of -0.2%. With `CC12CCC(C(=O)N(NC(=O)c3ccc(O)cc3)C1=O)C2(C)C` (centres undefined) the displacement was -2.6%. In the case of `COc1ccc2c(c1O)C(=O)c1ccccc1C2=O`, the displacement is reported as 2.4%. For `CC(C)c1ccccc1NC(=S)N(C)C`, the displacement was -9.8%. Work on `O=[N+]([O-])c1cc(Br)c(O)c(C=Nc2ccc(N3CCOCC3)cc2)c1` yielded a displacement of 41.8%. Compound `Cc1ccc(-n2nnc3c(=O)n(CC(=O)NCC4CCCO4)cnc32)cc1` (centres undefined) has a displacement of -0.3%. `C/C(=N\NC(=O)c1c(Cl)cnn1C)c1cccc(NC(=O)COc2ccccc2)c1` was tested, and the displacement was 0.3%. `O=C(O)c1nc(-c2ccccc2)n(-c2cccc(C(F)(F)F)c2)n1` showed a displacement of -2.9%. In the case of `O=S(=O)(c1ccc(Cl)cc1)N1CCN(C2CCN(Cc3ccccc3)CC2)CC1`, the displacement is reported as 3%. With `O=C(Nc1ccc(Nc2ccncc2)cc1)c1ccc([N+](=O)[O-])cc1` the displacement was 2.7%. With `COc1cc(/C=C(\C#N)c2nc(-c3cc4ccccc4oc3=O)cs2)ccc1O` the displacement was 2.9%. `CC(=O)Nc1ccc(C(=S)NCCCO)cc1` gave a displacement of -4.5%. Work on `O=C(NC1CCCC1)c1ccc(COc2ccccc2Br)o1` yielded a displacement of 2.7%. In the case of `CC(C)(C)C(=O)Nc1ccc(C(=O)Nc2cccc(Oc3ccc(C(=O)O)c(C(=O)O)c3)c2)cc1`, the displacement is reported as 24%. `O=C(NN1C(=O)C2CC=C(Cl)CC2C1=O)c1ccncc1` (centres undefined) was tested, and the displacement was 69.4% (active). `O=C(Nc1ccc(Nc2ccncc2)cc1)c1ccc(Nc2ccnc3ccc([N+](=O)[O-])cc23)cc1` was tested, and the displacement was 60% (active). `O=C(COC(=O)c1ccc2c(c1Cl)C(=O)c1ccccc1C2=O)NC1CCCCC1` showed a displacement of -2.2%. For `COc1ccc(N2CCN(C(C)C(=O)N3CCc4ccccc43)CC2)cc1` (centres undefined), the displacement was -5.4%. `O=c1cc(-c2ccccc2)[nH]n1-c1ccc([N+](=O)[O-])cc1` gave a displacement of -0.2%. `CCc1nnc(NS(=O)(=O)c2ccc(NC(=S)NC(=O)/C=C/c3ccc(OC)cc3)cc2)s1` was tested, and the displacement was 51.9% (active). With `Cc1ccc(C(=O)Nc2ccc(Oc3ccc(C(=O)O)c(C(=O)O)c3)cc2)cc1C` the displacement was -3%. In the case of `COC(=O)C(C(=O)OC)C(c1ccccc1)C(C(=O)c1ccccc1)[N+](=O)[O-]` (centres undefined), the displacement is reported as 2%. `COc1ccc(CCn2c(N)c(C(=O)NCc3ccco3)c3nc4ccccc4nc32)cc1` was tested, and the displacement was 57.5% (active). With `Oc1ccc(Cl)cc1N=Nc1ccccc1` the displacement was 12.6%. `COCCNC(=O)CSc1nc2cc(OC)c(OC)cc2c(=O)n1Cc1ccc(OC)cc1` was tested, and the displacement was 0.2%. `COc1cccc(CNC(=O)C2CCCN(S(=O)(=O)c3c(C)n[nH]c3C)C2)c1` (centres undefined) showed a displacement of -0.6%. In the case of `O=c1ccc2cc(S(=O)(=O)N3CCN(c4ccc(Cl)cc4)CC3)ccc2o1`, the displacement is reported as -0.9%. In the case of `O=C(CSCc1nc2scc(-c3cccs3)c2c(=O)[nH]1)Nc1ccccn1`, the displacement is reported as -4.4%. Compound `Cc1nc(NC(=S)NC(=O)c2cncc(Br)c2)ccc1Br` has a displacement of -7%. Compound `CC(=O)c1ccc(NC(=O)CCNS(=O)(=O)c2ccccc2F)cc1` has a displacement of -1.6%. `O=C(NC(=S)Nc1ccc(S(=O)(=O)Nc2nccs2)cc1)c1ccccc1` showed a displacement of -2.4%. `COc1cc(S(=O)(=O)NC(C)C)ccc1Cl` was tested, and the displacement was 3%. `Cc1ccc(NC(=O)Nc2cnccn2)cc1` showed a displacement of -0.7%. `Cc1ccsc1/C=N/N=C/c1sccc1C` was tested, and the displacement was -9.3%. Work on `CCCN1C(=O)/C(=C/c2c(NCCCOCC)nc3c(C)cccn3c2=O)SC1=S` yielded a displacement of -2.4%. `NS(=O)(=O)c1ccc(NC(=O)c2ccc(-c3ccccc3)cc2)cc1` showed a displacement of 42.1%. For `CCOc1ccccc1-c1c2cc(O)c(=O)cc-2oc2cc(O)c(O)cc12`, the displacement was 61.3% (active). `CCc1nnc(NS(=O)(=O)c2ccc(NC(=S)NC(=O)/C=C/c3ccccc3)cc2)s1` showed a displacement of 11.7%.
